Source: PubChem BioAssay
The list is not random: actives were taken first. Their share in the collection is about 10%.
HPGD inh: blocks human HPGD enzyme activity; P15428; purified HPGD, NADH fluorescence kinetic, PGE2 substrate; Potency, µM, for the others: at the highest dose activity change, negative = inhibition, actives largely listed as inhibitors; hit rate 4.3% among 150,000; AID 894; active = well fitted inhibition curve with a large enough effect, not every such curve was filed as active; inconclusive = small, poorly fitted or top-dose-only effect, or another doubt; inactive = no such curve, though single readings can be large or run the other way; note: potency is the fitted concentration of half-maximal effect
Target sequence (P15428 whole entry, looked up): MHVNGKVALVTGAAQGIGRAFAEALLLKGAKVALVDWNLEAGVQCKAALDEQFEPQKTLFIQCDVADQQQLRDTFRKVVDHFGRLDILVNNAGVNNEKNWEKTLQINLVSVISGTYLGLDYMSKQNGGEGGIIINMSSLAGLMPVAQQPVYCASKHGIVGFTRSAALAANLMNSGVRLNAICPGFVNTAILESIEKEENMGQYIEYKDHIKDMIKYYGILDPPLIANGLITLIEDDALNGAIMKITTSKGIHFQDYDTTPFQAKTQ
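NADH formation kinetics: reaction with 30 uM PGE2 and 1 mM NAD+ (final), 20 nM enzyme, Tris-HCl pH 8 with Tween 20, after 15 min compound preincubation at room temperature. Fluorescence change, last versus first of five reads.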
12-hLO inh: blocks human 12-lipoxygenase activity; Potency, µM (doses to about 57.1 µM), inactives show at the top dose activity change, negative = inhibition, usual class: inhibitors; hit rate 0.12% among 150,000; AID 1452; purified 12-hLO, xylenol orange hydroperoxide absorbance; P18054; note: potency is the fitted concentration of half-maximal effect; nearly all actives have a fitted effect of over 55% in size
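Purified human 12hLO (150 nM final) was preincubated with compounds for 15 min at room temperature in 25 mM Hepes pH 7.0, 0.01% Triton X-100, then reacted with 40 uM arachidonic acid for 30 min. Hydroperoxide was detected with ferrous iron/xylenol orange.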
GLA spleen mod: alpha-galactosidase A (human) modulation; AID 2107; Potency, µM (highest dose often 80 µM), for inactives: top-dose activity change, negative = inhibition, actives largely listed as inhibitors; P06280; hit rate 0.008% among 240,000; human spleen homogenate, 4MU-alpha-Gal fluorescence, 40 min;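 note: potency is the fitted concentration of half-maximal effect; 0% = enzyme with vehicle and -100% = no enzyme basal signal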
Target sequence (P06280 32-429 limits assumed): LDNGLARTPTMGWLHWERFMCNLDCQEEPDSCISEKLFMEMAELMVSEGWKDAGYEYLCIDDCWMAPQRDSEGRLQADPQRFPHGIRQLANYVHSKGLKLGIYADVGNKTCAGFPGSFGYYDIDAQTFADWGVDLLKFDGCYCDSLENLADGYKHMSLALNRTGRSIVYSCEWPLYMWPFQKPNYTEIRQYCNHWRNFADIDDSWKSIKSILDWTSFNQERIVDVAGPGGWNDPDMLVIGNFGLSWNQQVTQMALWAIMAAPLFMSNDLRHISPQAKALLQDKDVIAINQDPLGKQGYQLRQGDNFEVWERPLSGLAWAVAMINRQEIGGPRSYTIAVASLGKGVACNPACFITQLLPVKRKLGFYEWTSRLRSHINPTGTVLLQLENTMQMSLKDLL
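Fluorogenic readout (Ex 365/Em 440 nm) of 4-methylumbelliferone released from 1 mM 4-MU-alpha-galactoside by spleen homogenate, 40 min at 37C, pH 5.0. Data normalized to no-enzyme and enzyme controls; Hill-equation AC50 from compound titrations.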
ALDH1A1 block: inhibitors of human aldehyde dehydrogenase 1A1; P00352; Purified ALDH1A1, NADH fluorescence, propionaldehyde substrate; Potency, µM (highest dose often 75.3 µM), for inactives: at the top dose activity, negative = inhibition, usual class: inhibitors; hit rate 7.3% among 220,000; active = well fitted inhibition curve with a large enough effect, not every such curve was filed as active; inconclusive = small, poorly fitted or top-dose-only effect, or another doubt; inactive = no such curve, though single readings can be large or run the other way;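 note: potency is the fitted concentration of half-maximal effect; plate controls were no enzyme wells and a reference inhibitor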
GLA inh pH 4.5: inhibitors of human alpha-galactosidase A at pH 4.5 | 230,000 tested, under 10 active | activity change, negative = inhibition, % at 105 µM | purified enzyme, 4-MU-alpha-Gal fluorescence, pH 4.5 | AID 1467;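 note: 0% = full activity with enzyme and -100% = basal without enzyme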
PNC assembly inh: perinucleolar compartment assembly inhibition; PC3M PTB-GFP, PNC prevalence imaging, 16 h; hits give low values; activity change (PNC), negative = inhibition, % at 10 µM; hit rate 3.1% among 140,000; AID 2417;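 active = readout at or below -70, meaning at least 70% loss of cells showing the perinucleolar compartment, a nuclear body marking cancer cells; inconclusive = readout between -30 and a set limit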;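 note: plate controls were DMSO wells for no effect and camptothecin positive control wells for full effect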
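Read-out is percentage of cells bearing a perinucleolar compartment, from automated 20x imaging of fixed, Hoechst-stained PC3M PTB-GFP cells. Cells were seeded 4 h, then exposed 16 h to compound (23 nl of library stock) in duplicate plates.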
* marks the source's active call; other numbers are inactive results; ? = inconclusive; / = no result given; [ ] = dose if it differs, or a comment. Unless noted, calls come from the whole dose curve; as a rule, active = well fitted curve in the direction sought with a large enough effect; inconclusive = small, poorly fitted or top-dose-only effect, or another doubt; inactive = no such curve, though single readings can be large; an effect the other way counts as inactive or inconclusive. Unless noted, % is set by controls: 0 for no effect and ±100 for the full control effect.

SMILES | HPGD inh | 12-hLO inh | GLA spleen mod | ALDH1A1 block | GLA inh pH 4.5 | PNC assembly inh
Cc1noc(C)c1-c1ccc2ncnc(NCc3ccc(C(F)(F)F)cc3)c2c1 | / | / | 10.3% | / | / | /
O=C(COC(=O)c1ccc2c(c1)OCO2)NCc1ccc(Cl)cc1 | -2.2% | -17.0% | -4.7% | 10.1% | -1.9 | ?
CC(C)(C)c1ccc(CNc2cc(N3CCOCC3)ccc2[N+](=O)[O-])cc1 | / | -14.3% | -6.7% | 1.58µM* | -2.8 | 21.9
COC(=O)c1cc(=O)c(O)c2c(O)c(O)ccc2c1 | 7.94µM* | ? | 4.2% | 11.2µM* | -1.3 | /
O[C@@H](c1cc(-c2ccc(Cl)cc2)nc2ccccc12)[C@@H]1CCCCN1 | / | 1.0%[11.4 µM] | / | / | / | /
CC1C/C(=C/c2ccncc2)C(=O)/C(=C/c2ccncc2)C1 (stereo not drawn) | / | / | -17.7% | -1.7% | -3.5 | /
CCN(CC)S(=O)(=O)c1ccc(N2CCOCC2)c(NC(=O)c2ccccc2)c1 | -19.0% | 1.3% | -0.2% | ? | -2.8 | 10.5
O=[N+]([O-])c1cccc(-c2nc(N3CCOCC3)c3ccccc3n2)c1 | / | / | -2.2% | 7.94µM* | 4.6 | /
Cc1nn(C)c2ncc(C(=O)c3cc(F)ccc3O)cc12 | -18.9% | 0.3% | 16.8% | 6.8% | 0.4 | -8.0
Cc1nn(-c2ccccc2)c(Cl)c1/C=N/NC(=O)CNC(=O)c1ccccc1Cl | -11.2% | -2.1% | -4.6% | 7.08µM* | -5.1 | 74.6
CCOC(=O)c1nn(-c2ccccc2)c(-c2ccccc2)c1C(=O)c1ccccc1 | -11.3% | -2.1% | -12.7% | ? | -3.5 | 65.3
Cc1cccc(NC(=S)NCC23C=CC(O2)C2C(=O)N(c4ccc(Cl)cc4)C(=O)C23)c1 (stereo not drawn) | -27.2% | -11.8% | -1.9% | 1.41µM* | -5.2 | 39.7
O=C(O)CNC(=O)c1ccccc1O | ? | -0.2%[11.4 µM] | / | -10.4%[13.5 µM] | / | /
CCCCCC(=O)Nc1ccc(-c2csc(N)n2)cc1 | / | / | -7.5% | ? | 4.7 | /
CC(C)Cn1cnc2c(SCc3ccc(Cl)cc3Cl)nc(N)nc21 | -8.2% | 0.3%[11.4 µM] | / | -3.4%[13.5 µM] | / | /
Cc1nnc(N/N=C/c2cc([N+](=O)[O-])c(N3CCC(C)CC3)cc2N2CCC(C)CC2)n1N | 25.1µM* | -18.8% | 0.7% | 7.08µM* | -10.8 | -29.6
COc1ccc([N+](=O)[O-])cc1N | -9.7% | -2.0% | 10.4% | -6.4% | / | /
COCCNC(=O)CCSCc1ccccc1F | 25.1µM* | 0.3% | -0.9% | -1.4% | 0.1 | 23.3
Nn1c(SC/C=C/c2ccccc2)nnc1-c1cccnc1 | -11.0% | 1.2% | -2.1% | 12.6µM* | 3.5 | 43.5
O=C(/C=C/c1ccco1)NC(=S)Nc1cccc([N+](=O)[O-])c1 | 17.8µM* | -29.2% | 2.0% | -0.1% | -3.6 | ?
N#Cc1ccccc1Sc1ccccc1C(=O)OCC(N)=O | / | / | 9.5% | -7.3% | 1.6 | /
CC(C)[C@@H]1NC(=O)[C@H](CCCCN)NC(=O)[C@H](Cc2c[nH]c3ccccc23)NC(=O)[C@H](Cc2ccc(O)cc2)NC(=O)[C@H](C)N(C)C(=O)[C@H](Cc2ccccc2)NC1=O | / | -5.6% | / | / | / | /
Nc1nnc(SCCCC(=O)c2ccc(Br)cc2)s1 | 3.55µM* | 2.4% | 5.8% | 14.4% | 5.9 | -29.9
Cn1c(SCC(=O)c2ccc(-c3ccccc3)cc2)nnc1-c1ccco1 | -22.4% | 2.8% | -7.1% | 10µM* | -1.1 | ?
COc1ccc(CCN2C(=S)N(C)C(=O)C2CC(=O)Nc2ccc(OC)cc2)cc1 (stereo not drawn) | / | / | -2.5% | 4.47µM* | -24.3 | /
SMILES | HPGD inh | 12-hLO inh | GLA spleen mod | ALDH1A1 block | GLA inh pH 4.5 | PNC assembly inh
CCOc1ccc(NC2=NCC(=O)N2Cc2cccs2)cc1 | -16.2% | 0.7% | -0.9% | ? | -2.7 | -104.8*
O=c1[nH]c(SCc2c(Cl)c(Cl)c(Cl)c(Cl)c2Cl)nc(=S)[nH]1 | 3.98µM* | -16.5%[11.4 µM] | / | -3.9%[13.5 µM] | / | /
COc1ccc(CC(N)C(=O)NC2C(CO)OC(n3cnc4c(N(C)C)ncnc43)C2O)cc1 (stereo not drawn) | -3.9% | -2.0% | -8.9% | -3.3% | 1.8 | /
CC1(C)Cc2c(sc(NC(=S)NC(=O)c3ccccc3)c2C(=O)O)CO1 | / | / | -11.8% | 22.4µM* | -2.8 | /
N[C@@H](CSCc1ccccc1)C(=O)O | -0.8% | -2.1%[11.4 µM] | / | 8.5%[13.5 µM] | / | /
Cc1ncoc1C(=O)Nc1ccc(Oc2ccccc2)cc1 | -18.3% | -5.3% | -2.4% | -6.7% | -5.3 | 34.6
Cn1c(C(=O)O)cc2cc(F)ccc21 | ? | 2.3% | 6.1% | ? | 2.2 | ?
Cc1cc(C)nc(N/C(=N\S(=O)(=O)Cc2ccccc2)Nc2ccccc2Br)n1 | -6.1% | 2.2% | -2.8% | ? | -2.6 | -0.2
Cc1ccc(S(=O)(=O)NCC(c2cccnc2)N(C)C)cc1 (stereo not drawn) | -8.8% | -5.8% | 0.4% | 31.6µM* | 0.5 | 38.9
CC1CC(C)CN(C(=O)/C=C/c2ccc([N+](=O)[O-])s2)C1 (stereo not drawn) | / | / | -2.2% | 2.82µM* | 1.9 | /
NS(=O)(=O)c1ccc(N=Nc2c(=O)[nH]n3c(=O)c4c([nH]c23)CCCC4)cc1 | / | / | 1.8% | -6.9% | -13.9 | /
O=C(Nc1ccc(OC(F)(F)F)cc1)Nc1cccnc1 | / | / | 6.5% | 8.4% | -27.3 | /
CCOc1ccc(CN2CCN(S(=O)(=O)c3ccc(NC(C)=O)cc3)CC2)cc1 | / | / | 6.5% | ? | -9.0 | /
O=C1CCCC2=C1C(c1ccccn1)Nc1ccc(C(=O)c3ccccc3)cc1N2 (stereo not drawn) | -10.9% | 0.4% | 2.1% | -10.9% | -2.9 | ?
COC(=O)c1ccc(Cl)c(NC(=O)NC23CC4CC(CC(C4)C2)C3)c1 | -10.8% | -1.7% | 0.8% | -5.1% | -5.1 | 11.8
Cc1snc(SCC(=O)c2ccc(Cl)cc2)c1C#N | ? | -22.4% | 1.7% | 20µM* | 5.3 | -10.7
O=C(NNc1nc2cc3c(cc2s1)OCO3)c1ccc(F)cc1 | 25.1µM* | -11.3% | 9.2% | ? | 6.7 | -118.9*
Cc1ccc(CSc2nc3c(cc2C#N)CCC3)cc1 | -1.6% | -1.8% | -1.0% | 7.2% | -3.0 | 10.7
Cc1c(Cl)cccc1NC(=O)C[C@H]1Sc2ccccc2NC1=O | -0.7% | -2.0%[11.4 µM] | / | 18.5%[13.5 µM] | / | /
Cc1ccc(-c2csc3ncn(-n4c(C)ccc4C)c(=O)c23)o1 | 28.2µM* | -29.3% | ? | 31.6µM* | -4.0 | ?
